Records with an inconclusive call do not appear. More than one record can exist for a structure, and the calls need not agree. Activity calls are given as the source filed them. The calls were made as follows, unless noted: active = hit-call score of the fitted dose curve at least 0.9, where 1 is the maximum; inactive = score below 0.9.
Columns and labels:
[1] = molecular target: human RAR-related Orphan Receptor gamma (RORg), RORC (gene 6097) (UniProt P51449); assay: ATG_RORg_TRANS: Attagene TRANS-FACTORIAL HepG2 Assay for human RAR-related Orphan Receptor gamma (RORg) (AID 2283011; active = hit-call score of the fitted dose curve at least 0.9, where 1 is the maximum)
Sequence of human RAR-related Orphan Receptor gamma (RORg), RORC (gene 6097) (P51449 whole entry, looked up, the tested form may be a part): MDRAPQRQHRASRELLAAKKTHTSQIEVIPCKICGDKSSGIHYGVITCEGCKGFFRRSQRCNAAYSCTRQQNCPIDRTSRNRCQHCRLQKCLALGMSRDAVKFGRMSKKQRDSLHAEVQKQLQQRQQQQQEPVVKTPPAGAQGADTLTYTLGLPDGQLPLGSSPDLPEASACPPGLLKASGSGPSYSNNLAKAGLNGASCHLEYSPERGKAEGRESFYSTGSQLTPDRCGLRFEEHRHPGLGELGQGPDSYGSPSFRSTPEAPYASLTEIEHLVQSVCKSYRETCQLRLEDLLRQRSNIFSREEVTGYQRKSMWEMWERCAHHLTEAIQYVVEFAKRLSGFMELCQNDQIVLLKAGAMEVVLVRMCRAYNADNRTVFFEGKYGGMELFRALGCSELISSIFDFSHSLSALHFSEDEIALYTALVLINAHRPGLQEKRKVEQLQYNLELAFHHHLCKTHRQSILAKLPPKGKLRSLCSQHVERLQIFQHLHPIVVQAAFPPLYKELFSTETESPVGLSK
Procedure, shortened: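 HepG2 cells transiently transfected with GAL4-UAS reporter units and chimeric RORg-Gal4 construct; after 24 h chemical exposure, reporter mRNA measured by RT-PCR with fluorescent capillary electrophoresis, gain of signal fitted against DMSO.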

[2] = molecular target: Retinoic acid receptor RXR-alpha (Homo sapiens) (UniProt P19793); assay: ATG_RXRa_TRANS: Attagene TRANS-FACTORIAL HepG2 Assay for human Retinoid X Receptor alpha (RXRa) (AID 2283012; active = hit-call score of the fitted dose curve at least 0.9, where 1 is the maximum)
Sequence of Retinoic acid receptor RXR-alpha (Homo sapiens) (P19793 whole entry, looked up, the tested form may be a part): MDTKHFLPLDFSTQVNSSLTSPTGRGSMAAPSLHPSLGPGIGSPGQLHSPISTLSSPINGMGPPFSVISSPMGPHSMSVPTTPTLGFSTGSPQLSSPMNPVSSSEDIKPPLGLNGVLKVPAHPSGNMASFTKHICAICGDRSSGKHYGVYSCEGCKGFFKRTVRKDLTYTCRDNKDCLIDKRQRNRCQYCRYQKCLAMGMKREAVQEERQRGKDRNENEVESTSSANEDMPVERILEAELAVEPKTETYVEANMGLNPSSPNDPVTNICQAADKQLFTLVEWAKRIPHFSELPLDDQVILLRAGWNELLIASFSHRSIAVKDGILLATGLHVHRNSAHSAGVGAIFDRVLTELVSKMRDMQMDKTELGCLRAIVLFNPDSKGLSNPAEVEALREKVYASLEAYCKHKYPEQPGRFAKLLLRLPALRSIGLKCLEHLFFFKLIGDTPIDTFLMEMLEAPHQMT
Procedure, shortened: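 Transient transfection of human HepG2 with multiple GAL4-UAS reporter constructs; 24 h compound exposure; total RNA isolated, reverse-transcribed, PCR-amplified, 6-FAM labelled, HpaI-cut, resolved by capillary electrophoresis. Positive-direction fit versus DMSO.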

[3] = molecular target: human Retinoid X Receptor beta (RXRb), RXRB (gene 6257) (UniProt P28702); assay: ATG_RXRb_TRANS: Attagene TRANS-FACTORIAL HepG2 Assay for human Retinoid X Receptor beta (RXRb) (AID 2283013; active = hit-call score of the fitted dose curve at least 0.9, where 1 is the maximum)
Sequence of human Retinoid X Receptor beta (RXRb), RXRB (gene 6257) (P28702 whole entry, looked up, the tested form may be a part): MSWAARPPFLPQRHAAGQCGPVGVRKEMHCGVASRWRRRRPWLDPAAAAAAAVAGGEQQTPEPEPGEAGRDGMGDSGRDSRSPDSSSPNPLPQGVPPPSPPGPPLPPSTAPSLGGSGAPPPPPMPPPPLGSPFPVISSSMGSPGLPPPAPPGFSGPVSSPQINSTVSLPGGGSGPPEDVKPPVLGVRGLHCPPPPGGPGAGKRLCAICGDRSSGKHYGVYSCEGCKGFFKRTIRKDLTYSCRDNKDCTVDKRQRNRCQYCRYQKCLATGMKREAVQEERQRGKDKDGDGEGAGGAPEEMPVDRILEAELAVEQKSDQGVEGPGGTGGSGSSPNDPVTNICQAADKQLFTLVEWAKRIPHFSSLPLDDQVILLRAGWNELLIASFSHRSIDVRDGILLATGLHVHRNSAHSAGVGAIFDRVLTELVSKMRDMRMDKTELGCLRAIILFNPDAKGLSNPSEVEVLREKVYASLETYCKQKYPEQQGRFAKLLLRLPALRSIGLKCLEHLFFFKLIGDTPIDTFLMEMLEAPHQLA
Procedure, shortened: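 Transfect HepG2 with GAL4-UAS multi-reporter constructs (chimeric NR-Gal4, TRANS format); dose compound 24 h; isolate RNA, RT-PCR, FAM primer extension, HpaI digest; quantify by capillary electrophoresis; positive direction vs DMSO.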

[4] = molecular target: human Thyroid Receptor alpha (THRa1), THRA (gene 7067) (UniProt P10827); assay: ATG_THRa1_TRANS: Attagene TRANS-FACTORIAL HepG2 Assay for human Thyroid Receptor alpha (THRa1) (AID 2283014; active = hit-call score of the fitted dose curve at least 0.9, where 1 is the maximum)
Sequence of human Thyroid Receptor alpha (THRa1), THRA (gene 7067) (P10827 whole entry, looked up, the tested form may be a part): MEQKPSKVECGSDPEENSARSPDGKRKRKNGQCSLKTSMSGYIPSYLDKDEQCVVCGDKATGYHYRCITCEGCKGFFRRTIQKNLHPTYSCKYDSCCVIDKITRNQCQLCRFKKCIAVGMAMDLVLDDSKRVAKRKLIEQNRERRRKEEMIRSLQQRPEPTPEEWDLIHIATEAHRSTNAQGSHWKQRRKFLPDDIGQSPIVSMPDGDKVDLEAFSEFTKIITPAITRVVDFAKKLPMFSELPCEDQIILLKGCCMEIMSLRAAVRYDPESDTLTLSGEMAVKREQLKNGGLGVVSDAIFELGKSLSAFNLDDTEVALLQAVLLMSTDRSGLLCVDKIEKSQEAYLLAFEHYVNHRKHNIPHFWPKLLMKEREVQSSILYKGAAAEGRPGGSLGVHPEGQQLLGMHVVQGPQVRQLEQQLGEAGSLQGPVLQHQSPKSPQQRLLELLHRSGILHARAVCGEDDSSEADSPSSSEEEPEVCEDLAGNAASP
Procedure, shortened: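 HepG2 cells transiently transfected with chimeric NR-Gal4 and GAL4-UAS reporter units, dosed 24 h. Reporter mRNA quantified by RT-PCR, fluorescent labeling, HpaI digestion and capillary electrophoresis; gain-of-signal fit versus DMSO.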

[5] = molecular target: human Vitamin D Receptor (VDR), VDR (gene 7421) (UniProt P11473); assay: ATG_VDR_TRANS: Attagene TRANS-FACTORIAL HepG2 Assay for human Vitamin D Receptor (VDR) (AID 2283022; active = hit-call score of the fitted dose curve at least 0.9, where 1 is the maximum)
Sequence of human Vitamin D Receptor (VDR), VDR (gene 7421) (P11473 whole entry, looked up, the tested form may be a part): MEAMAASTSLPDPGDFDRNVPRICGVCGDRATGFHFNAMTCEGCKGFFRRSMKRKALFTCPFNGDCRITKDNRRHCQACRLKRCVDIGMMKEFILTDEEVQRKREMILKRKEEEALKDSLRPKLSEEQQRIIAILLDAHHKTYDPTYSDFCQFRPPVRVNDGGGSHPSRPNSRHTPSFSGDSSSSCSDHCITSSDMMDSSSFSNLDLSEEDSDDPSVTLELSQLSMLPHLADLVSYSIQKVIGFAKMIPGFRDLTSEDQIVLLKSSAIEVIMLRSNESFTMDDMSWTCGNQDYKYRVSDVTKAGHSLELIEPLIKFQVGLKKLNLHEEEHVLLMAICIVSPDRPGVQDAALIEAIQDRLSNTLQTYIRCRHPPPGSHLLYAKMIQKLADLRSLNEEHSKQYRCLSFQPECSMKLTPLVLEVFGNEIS
Procedure, shortened: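 HepG2 cells were transiently transfected with GAL4-UAS reporter units and a chimeric VDR-Gal4 construct, then dosed for 24 hours. Reporter mRNA was quantified by RT-PCR, fluorescent labeling, HpaI digestion and capillary electrophoresis; gain of signal analysed vs DMSO.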

[6] = read-out: E-selectin (Homo sapiens) (UniProt P16581); assay: BSK_3C_Eselectin: BioMAP Diversity Plus: 3C Assay for Eselectin Biomarker Activity (AID 2283015); conditions: primary human endothelial cells (HUVEC); actives raise or lower the signal;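 also: cell surface E-selectin protein quantified by ELISA 24 h after dosing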
Procedure, shortened: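 Primary human umbilical vein endothelial cells (3C system), read 24 h after compound addition; E-selectin measured by ELISA. Bidirectional curve fitting against DMSO baseline; cytotoxicity by parallel SRB total-protein staining.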

[7] = read-out: Monocyte Chemoattractant Protein-1 (MCP1), CCL2 (gene 6347); assay: BSK_3C_MCP1: BioMAP Diversity Plus: 3C Assay for Monocyte Chemoattractant Protein-1 (MCP1) Biomarker Activity (AID 2283017); conditions: primary human endothelial cells (HUVEC); actives raise or lower the signal
Procedure, shortened: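 Human umbilical vein endothelial cells (3C system) exposed to chemicals for 24 h; MCP-1 quantified by ELISA against the DMSO baseline with bidirectional fitting, and parallel SRB staining used to assess cytotoxicity.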

[8] = read-out: Monocyte Chemoattractant Protein-1 (MCP1), CCL2 (gene 6347); assay: BSK_4H_MCP1: BioMAP Diversity Plus: 4H Assay for Monocyte Chemoattractant Protein-1 (MCP1) Biomarker Activity (AID 2283018); conditions: primary human endothelial cells (HUVEC); actives raise or lower the signal
Procedure, shortened: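 ELISA read-out of MCP-1 from human vascular endothelial primary cells taken at 24 hours after compound exposure. Activity was fitted in both directions relative to DMSO, which served as negative control.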

[9] = read-out: Human Leukocyte Antigen - DR isotype (HLADR), HLA-DRA (gene 3122); assay: BSK_3C_HLADR: BioMAP Diversity Plus: 3C Assay for Human Leukocyte Antigen - DR isotype (HLADR) Biomarker Activity (AID 2283019); conditions: primary human endothelial cells (HUVEC); actives raise or lower the signal;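 also: ELISA of cell-surface HLA-DR on HUVEC 24 h after dosing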
Procedure, shortened: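 HUVEC monoculture, HLA-DR measured by ELISA 24 h after chemical dosing. Fitted bidirectionally against DMSO baseline; parallel SRB staining assessed cytotoxicity, with 3C proliferation read by SRB at 48 h.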

[10] = read-out: Interleukin-8 (IL8), CXCL8 (gene 3576); assay: BSK_3C_IL8: BioMAP Diversity Plus: 3C Assay for Interleukin-8 (IL8) Biomarker Activity (AID 2283020); conditions: primary human endothelial cells (HUVEC); actives raise or lower the signal
Procedure, shortened: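 ELISA read-out of IL-8 from human umbilical vein endothelium, measured 24 h after chemical dosing. Activity is expressed relative to DMSO negative control, with both increases and decreases fitted.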

[11] = read-out: Monokine induced gamma interferon (MIG), CXCL9 (gene 4283); assay: BSK_3C_MIG: BioMAP Diversity Plus: 3C Assay for Monokine induced gamma interferon (MIG) Biomarker Activity (AID 2283021); conditions: primary human endothelial cells (HUVEC); actives raise or lower the signal
Procedure, shortened: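 Read-out is ELISA detection of MIG on human umbilical vein endothelial cells, taken 24 h after dosing. Gain or loss of signal was scored relative to DMSO controls using bidirectional curve fitting.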

[12] = read-out: Pselectin, SELP (gene 6403); assay: BSK_4H_Pselectin: BioMAP Diversity Plus: 4H Assay for Pselectin Biomarker Activity (AID 2283026); conditions: primary human endothelial cells (HUVEC); actives raise or lower the signal
Procedure, shortened: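 ELISA read-out of P-selectin on human umbilical vein endothelium after 24 h of dosing. Values derive from bidirectional fitting relative to DMSO. Parallel SRB protein staining flagged overt cytotoxicity.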

[13] = BSK_4H_SRB: Viability Assessment in the BioMAP Diversity Plus: 4H Assay (AID 2283027); conditions: primary human endothelial cells (HUVEC);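 also: cells exposed to compound for 24 h before staining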;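 as to AC50: curves fitted both ways versus DMSO so AC50 may be loss or gain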
Procedure, shortened: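 Human umbilical vein endothelial cells, 24 h after chemical dosing; total protein measured by 0.1% sulforhodamine B staining after 10% TCA fixation, read at 560 nm. Bidirectional fitting against DMSO.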

[14] = BSK_BE3C_SRB: Viability Assessment in the BioMAP Diversity Plus: BE3C Assay (AID 2283028); conditions: primary human bronchial epithelial cells
Procedure, shortened: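 Human bronchial epithelial primary cells in confluent culture, 24 h after chemical dosing; total protein by 0.1% SRB staining after 10% TCA fixation, read at 560 nm. Bidirectional fitting versus DMSO baseline.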

[15] = read-out: Thrombomodulin, THBD (gene 7056); assay: BSK_3C_Thrombomodulin: BioMAP Diversity Plus: 3C Assay for Thrombomodulin Biomarker Activity (AID 2283029); conditions: primary human endothelial cells (HUVEC); actives raise or lower the signal
Procedure, shortened: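 Read-out is ELISA of thrombomodulin on human umbilical vein endothelium 24 h after chemical dosing. Gain or loss of signal is scored relative to DMSO. Overt cytotoxicity is checked in parallel cultures by sulforhodamine B staining.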

[16] = read-out: Interleukin-1 alpha (IL1a), IL1A (gene 3552); assay: BSK_BE3C_IL1a: BioMAP Diversity Plus: BE3C Assay for Interleukin-1 alpha (IL1a) Biomarker Activity (AID 2283016); conditions: primary human bronchial epithelial cells; actives raise or lower the signal
Procedure, shortened: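 BE3C primary human bronchial epithelium; cpd 24 h; IL-1a by ELISA; bidirectional fit vs DMSO; parallel SRB (0.1% SRB, 10% TCA fix, 560 nm) for cytotoxicity.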

[17] = BSK_3C_SRB: Viability Assessment in the BioMAP Diversity Plus: 3C Assay (AID 2283023); conditions: primary human endothelial cells (HUVEC);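 also: fitted both ways against DMSO so a hit may be signal rise or drop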
Procedure, shortened: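 Human umbilical vein endothelial cells in the 3C system, treated 24 h. Total protein measured by 0.1% sulforhodamine B staining after 10% TCA fixation, read at 560 nm; bidirectional fit versus DMSO.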

[18] = BSK_3C_Vis: BioMAP Diversity Plus: 3C Assay for Morphology Visualization (AID 2283025); conditions: primary human endothelial cells (HUVEC);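 also: fitted both ways so gain or loss versus DMSO counts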
Procedure, shortened: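 Chemicals were added to primary human umbilical vein endothelium, cells were incubated 24 h, and morphology was then visualized by light microscopy. Gain or loss of signal was fitted bidirectionally relative to DMSO.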

[19] = molecular target: human RAR-related Orphan Receptor beta (RORb), RORB (gene 6096) (UniProt Q92753); assay: ATG_RORb_TRANS: Attagene TRANS-FACTORIAL HepG2 Assay for human RAR-related Orphan Receptor beta (RORb) (AID 2283010; active = hit-call score of the fitted dose curve at least 0.9, where 1 is the maximum)
Sequence of human RAR-related Orphan Receptor beta (RORb), RORB (gene 6096) (Q92753 whole entry, looked up, the tested form may be a part): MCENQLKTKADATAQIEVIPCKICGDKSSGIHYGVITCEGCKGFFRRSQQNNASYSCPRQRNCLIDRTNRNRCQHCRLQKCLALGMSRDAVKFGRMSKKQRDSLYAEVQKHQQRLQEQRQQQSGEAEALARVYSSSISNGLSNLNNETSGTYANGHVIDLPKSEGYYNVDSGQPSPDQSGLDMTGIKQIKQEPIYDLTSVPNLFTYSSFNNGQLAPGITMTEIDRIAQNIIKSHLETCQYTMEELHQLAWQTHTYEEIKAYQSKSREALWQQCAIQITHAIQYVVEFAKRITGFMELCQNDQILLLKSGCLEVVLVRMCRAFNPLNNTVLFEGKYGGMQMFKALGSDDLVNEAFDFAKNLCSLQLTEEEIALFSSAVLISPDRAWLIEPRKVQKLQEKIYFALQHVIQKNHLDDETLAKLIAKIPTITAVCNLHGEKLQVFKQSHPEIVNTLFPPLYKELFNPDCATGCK
Procedure, shortened: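 Readout is reporter-gene mRNA induction, detected as fluorescence after RT-PCR and capillary electrophoresis, fitted for gain of signal against DMSO controls. Transiently transfected HepG2 liver cells carrying GAL4-UAS reporter constructs were treated for 24 hours.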

[20] = read-out: Matrix Metallopeptidase 1 (MMP1), MMP1 (gene 4312); assay: BSK_BE3C_MMP1: BioMAP Diversity Plus: BE3C Assay for Matrix Metallopeptidase 1 (MMP1) Biomarker Activity (AID 2283024); conditions: primary human bronchial epithelial cells; actives raise or lower the signal
Procedure, shortened: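 Human bronchial epithelial cells (BE3C system) exposed to compound for 24 h; MMP1 then quantified by ELISA. Activity was fitted in both directions relative to DMSO.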

Measured: AC50

Sequence of E-selectin (Homo sapiens) (P16581 whole entry, looked up): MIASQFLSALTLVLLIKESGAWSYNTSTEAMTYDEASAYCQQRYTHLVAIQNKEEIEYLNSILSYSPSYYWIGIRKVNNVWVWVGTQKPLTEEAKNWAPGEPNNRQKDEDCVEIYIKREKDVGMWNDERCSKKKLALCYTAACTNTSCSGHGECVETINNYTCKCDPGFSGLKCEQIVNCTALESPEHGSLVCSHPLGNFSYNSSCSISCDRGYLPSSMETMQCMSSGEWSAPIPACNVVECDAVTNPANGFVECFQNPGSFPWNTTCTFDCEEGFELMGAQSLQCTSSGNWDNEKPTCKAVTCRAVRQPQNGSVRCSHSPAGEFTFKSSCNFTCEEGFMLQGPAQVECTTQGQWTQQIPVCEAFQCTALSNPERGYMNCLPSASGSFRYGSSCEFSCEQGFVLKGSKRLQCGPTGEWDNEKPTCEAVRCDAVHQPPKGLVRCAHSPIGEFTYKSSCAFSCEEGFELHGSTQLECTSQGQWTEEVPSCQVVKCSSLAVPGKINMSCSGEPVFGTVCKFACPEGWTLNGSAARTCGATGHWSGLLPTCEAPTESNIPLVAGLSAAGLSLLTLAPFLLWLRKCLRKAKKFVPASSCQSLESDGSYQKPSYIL

CSc1ccc(O)cc1C
inactive: [1] | [2] | [3] | [4] | [5]

O=C(O)C(F)(F)C(F)(F)C(F)(F)C(=O)O
not listed: [3] | [16] | [17] | [18] | [19] | [20]
inactive: all other assays above

CN(C)C(C)(C)CO
inactive: [1] | [2] | [4] | [5]

Cc1cnccn1
not listed: [3] | [5] | [15] | [19] | [20]
inactive: all other assays above

CNS(=O)(=O)C(F)(F)C(F)(F)C(F)(F)C(F)(F)C(F)(F)C(F)(F)C(F)(F)C(F)(F)F
inactive: [19] | [3] | [4] | [6] | [7] | [8] | [10] | [11] | [5] | [12] | [13] | [14]
active: [13] 29.8 µM

Cc1ccc(O)c(-n2nc3ccccc3n2)c1
active: [3] 20.4 µM
not listed: [1] | [2] | [9] | [15] | [16] | [20]
inactive: all other assays above

CO[Si](CCCOCC1CO1)(OC)OC (stereo unspecified)
inactive: [1] | [2] | [3] | [5]

CC(C)C(=O)OCc1ccccc1
inactive: [19] | [5]

CC(=O)CCC(C)C
inactive: [1]

N#CCCOCCC#N
inactive: [1] | [2] | [4]

OCC(O)CC(F)(F)C(F)(F)C(F)(F)C(F)(F)C(F)(F)C(F)(F)C(F)(F)C(F)(F)F (stereo unspecified)
not listed: [1] | [2] | [3] | [9] | [15] | [18]
inactive: all other assays above

C=C(C)C(=O)OCC(F)(F)C(F)(F)C(F)(F)C(F)F
not listed: [4] | [5] | [9] | [15] | [16] | [18] | [19] | [20]
inactive: all other assays above

From PubChem BioAssay (EPA / NIEHS)
